The text below walks through data of PubChem BioAssay (NCI).

Compounds without any hit were thinned out: in the full panel of roughly 83,000, 20% have a hit.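 Each cell line was grown in a 96-well plate and treated with one concentration of compound for 48 hours. Values below 10 were considered active.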 A number with no mark means an inactive call. The source made the active and inactive calls.

The test relates to HOP-62 NSCLC. The experiment in a line: NCI-60 one-dose screen, 48 h (100 = growth as untreated, 0 = no growth, -100 = all killed). The conditions noted are these: 10 µM unless noted.
`O=C(/C=C/c1ccc(Cl)cc1)c1ccc(NC(=O)N2CCN(c3cc4c(cc3F)c(=O)c(C(=O)O)cn4C3CC3)CC2)cc1`: the growth is 106%.

Consider `O=C(/C=C(/C=C/c1csc2ccccc12)OB(F)F)/C=C/c1csc2ccccc12`, for which the growth is 90.7%.

In the case of `CN1CCN(C(=O)[C@]23CCC(C)(C)C[C@H]2C2=CC[C@@H]4[C@@]5(C)C/C(=C/c6cccnc6)C(=O)C(C)(C)[C@@H]5CC[C@@]4(C)[C@]2(C)CC3)CC1`, the growth was 85.2%.

Turning to `CC1=CCC(OC(=O)C(C)(O)CCC(O)(C(=O)OC2(C)C=CC(O)(C(C)C)CC2)C(C)C)(C(C)C)CC1` (stereo not drawn), the growth was 99.8%.

In the case of `NC1=NN=C(N)C1=Cc1cc2ccccc2n2nnnc12`, the growth was 96.8%.

As for `COc1ccc(NC(N)=NCCCOc2ccc(F)cc2)cc1`, the growth was 74.2%.

Take `O=C1c2ccc3c4c(ccc(c24)C(=O)N1CCCNCc1ccccc1)C(=O)N(CCCNCc1ccccc1)C3=O`: the growth was -38.5% (active).

Take `O=C(NCCNc1nccc(-c2c(-c3cccc(F)c3)nc3sccn23)n1)c1ccc(Cl)cc1`: the growth is 91.9%.

In the case of `C=C1C(=O)O[C@H]2[C@H]1CC/C(COC(=O)NCCc1c[nH]c3ccc(OC)cc13)=C\CC[C@@]1(C)O[C@@H]21`, the growth was 83.4%.

Consider `COc1cc(CC(=O)c2ccc(O)c(OC)c2)ccc1O`, for which the growth is 91.4%.

Take `CCN(CC)c1ccc(/C=N/NC(=O)CSc2nc3ccccc3c(=O)n2CCc2ccc(S(N)(=O)=O)cc2)c(O)c1`: the growth was 30.4%.

For the compound `Cc1ccc(-n2c3c(c(-c4ccccc4)c2-c2ccccc2)C2=NCCN2C=N3)cc1`, the growth was 97.6%.

Take `CN1CCN(C(=O)[C@]23CCC(C)(C)C[C@H]2C2=CC[C@@H]4[C@@]5(C)C/C(=C/c6ccncc6)C(=O)C(C)(C)[C@@H]5CC[C@@]4(C)[C@]2(C)CC3)CC1`: the growth was 83.1%.

With `C=C(C)[C@@H]1CC[C@]2(C(=O)N3CCN(C)CC3)CC[C@]3(C)[C@H](CC[C@@H]4[C@@]5(C)C/C(=C/c6cccnc6)C(=O)C(C)(C)[C@@H]5CC[C@]43C)[C@@H]12`, the growth was 88.4%.

For `N/C(=N\C(N)=N\c1nc2ccccc2s1)c1cccc(Cl)c1`, the growth was -8.36% (active).

For `CCOC(=O)Nc1ccc(-c2ccc3c(c2)NC(=O)/C3=C\c2ccc[nH]2)cc1`, the growth was 91.9%.

Consider `CCNC(=O)Oc1ccc(/C(=C(\C)c2ccccc2)c2ccc(OCCN(CC)CC)cc2)cc1`, for which the growth is 96.2%.

For `CCOC(=O)/C(C#N)=C1/NNC(=Nc2cccnc2)S1`, the growth was 90.8%.

As for `COc1cccc(-c2nc3occn3c2-c2ccnc(NCCCNS(=O)(=O)c3ccc(C(F)(F)F)cc3)n2)c1`, the growth is 103%.

In the case of `CC(=O)Nc1ccc(-n2cnc3cc(-c4ccc(OCCN5CCCCC5)cc4)ccc32)cc1`, the growth is 82.5%.

With `Cn1ccnc1C(=O)/C=C/c1ccc(CC(=O)Nc2ccc(Cl)cc2)cc1`, the growth is -21.2% (active).

With `C=CCN1C(=O)/C(=C/C(=O)OC)S/C1=N\NC(=O)c1cc2ccc1/C=C\c1ccc(cc1)/C=C\2`, the growth is 107%.

Take `COc1ccc(/C=C(\C#N)n2nc3cccc(F)c3n2)cc1`: the growth was 105%.

For `N/C(=N\C(N)=N\c1nc2ccccc2s1)c1cnccn1`, the growth was 40.2%.

As to `Cc1c(C(=O)NCCC(=O)NO)sc2ncnc(Nc3ccc(NC(=O)Nc4cccc(C(F)(F)F)c4)cc3)c12`, the growth was 102%.

With `O=C(Nc1ccc(-c2ccc3c(c2)NC(=O)/C3=C\c2ccc[nH]2)cc1)NC1CC1`, the growth was 113%.

Turning to `S=c1cc(S)c2cc(Br)ccc2[nH]1`, the growth is 85.9%.

Turning to `CCCCOc1ccc(/C=N/Nc2cc(C)nc3ccc(Br)cc23)cc1`, the growth is 82.5%.

With `N/C(=N\C(N)=N\c1nc2ccccc2s1)c1ccnc(Br)c1`, the growth was 29.8%.

`COc1cc(NC(C)CCCNC(=O)CCC(=O)NCCCNCCCCCCCCNCCCNC(=O)CCC(=O)NCCCC(C)Nc2cc(OC)cc3cccnc23)c2ncccc2c1` (stereo not drawn): the growth was 85.2%.

For the compound `COc1cc2nc(-c3ccc(C(F)(F)F)cc3)cc(OCCCN3CCOCC3)c2cc1OC`, the growth is 51.9%.

Regarding `O=C(Cn1c[n+](CC(=O)c2ccc(-c3ccccc3)cc2)c2ccccc21)Nc1cccc2cccnc12`, the growth is 43.2%.

For `CC(Oc1ccc(C(=O)O)cc1C(F)(F)F)c1ccc(Oc2ccccc2)cn1` (stereo not drawn), the growth was 99.1%.

Regarding `O=C(Nc1ccc(F)cc1)Nc1ccc(NC(=O)c2cc(Cl)nc3ccccc23)cc1`, the growth was 22.4%.

For `O=C(CCN1CCCC1)Nc1ccc2c(Nc3ccc(F)cc3)c3ccccc3nc2c1`, the growth was -12.5% (active).

With `CC(Sc1nc2ccccc2c(=O)n1CCc1ccc(S(N)(=O)=O)cc1)C(=O)Nc1ccc(Cl)cc1` (stereo not drawn), the growth is 84.4%.

For the compound `O=C(N/N=C/c1cc2ccccc2n2nnnc12)Nc1ccccc1`, the growth is 100%.

On to `CC1(C)CC(=O)C2=C(C1)N(c1ccc(F)cc1F)C(N)=C(C#N)C2c1cc(Br)ccc1F` (stereo not drawn), for which the growth was 89.9%.
